The record followed here is PubChem BioAssay (NCATS).

Common to all, as to test: qHTS profiling for inhibitors of Plasmodium falciparum proliferation (AID 504749); also: nearly all actives have a fitted effect of over 60% in size
What all share (details): P. falciparum in erythrocytes, SYBR Green DNA, 72 h; series mostly up to 28.7 µM

One assay deals with DIV14. In short, it runs like this:
(§1)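 SYBR Green fluorescence (ex 485 nm, em 535 nm) reports parasite DNA after 72 h compound exposure of infected red cells at 0.3% parasitemia, 2.5% hematocrit; signal normalized to 0.29 uM artemisinin and vehicle wells.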

The next assay deals with DIV17. In short, it runs like this: as §1
A further assay concerns DIV30. In short, it runs like this: as §1
The subject of the next assay is Dd2. In short, it runs like this: as §1
The test system of another assay is ECU. In a few lines:
as §1

The next assay concerns FAB9. In short, it runs like this: as §1
A further assay concerns GB4. In a few lines: as §1
The subject of a further assay is HB3. In a few lines: as §1
Another assay relates to ICS. In short, it runs like this:
as §1

The next assay has as its system JCK. In a few lines: as §1
Another assay relates to N140. In a few lines: as §1
The next assay deals with P93_24. In a few lines:
as §1

The subject of the next assay is P94_40. In a few lines: as §1
Another assay concerns PAD. In a few lines: as §1
The next assay deals with PC15. In short, it runs like this:
as §1

The next assay relates to PC26. In short, it runs like this:
as §1

For another assay, the system named is PC49. In a few lines: as §1
In another assay the test system is SC27B. In short, it runs like this: as §1
A further assay deals with TAB109. In a few lines:
as §1

The test system of the next assay is TAB113. In a few lines:
as §1

Molecules are shown by their SMILES. Results filed as inconclusive are left out. Activity calls are given as the source filed them. Calls follow the shape of the dose curve; as a rule, active = well fitted inhibition curve with a large enough effect; inconclusive = small, poorly fitted or top-dose-only effect; inactive = flat fitted curve, though single readings scatter.
Potency is read from the fitted curve at half-maximal effect.

On to `O=C(O)c1ccccc1-c1ccc(C(F)(F)F)cc1`, for which the Potency entry in the assay on DIV14, in the assay on DIV17, in the assay on DIV30, in the assay with Dd2, in the assay on ECU and in the assay on FAB9 was “inactive” in each case. The Potency entry in the assay on GB4, in the assay with HB3, with ICS, in the assay on JCK, with N140 and in the assay on P93_24 was “inactive” each time. In addition, the Potency result with P94_40, with PAD, with PC15, with PC26, in the assay on PC49 and in the assay with SC27B was “inactive” each time. Moreover, the Potency entry in the assay on TAB109 and with TAB113 was “inactive” each time.

As to `NS(=O)(=O)c1cc2c(cc1Cl)NC(CSCc1ccccc1)=NS2(=O)=O`, the Potency entry with DIV14, in the assay on DIV17, in the assay on DIV30, in the assay with Dd2, with ECU and in the assay on FAB9 was “inactive” in each case. For the same molecule, the Potency entry in the assay with GB4, in the assay on HB3, in the assay with ICS, in the assay on JCK, in the assay on N140 and in the assay with P93_24 was “inactive” throughout. Also, the Potency entry in the assay with P94_40, in the assay on PAD, with PC15, in the assay with PC26, with PC49 and in the assay with SC27B was “inactive” in each case. The Potency result in the assay on TAB109 and in the assay on TAB113 was “inactive” in each case.

With `Cc1cccc(C)c1NC(=O)CN(CC(=O)O)CC(=O)O`, the Potency entry in the assay on DIV14, in the assay with DIV17, in the assay on DIV30, with Dd2, with ECU and in the assay with FAB9 was “inactive” each time. The Potency result in the assay on GB4, with HB3, with ICS, with JCK, in the assay with N140 and in the assay on P93_24 was “inactive” throughout. Besides, the Potency entry in the assay with P94_40, with PAD, in the assay with PC15, in the assay on PC26, in the assay with PC49 and in the assay with SC27B was “inactive” throughout. Further, the Potency entry in the assay on TAB109 and in the assay on TAB113 was “inactive” each time.

As for `O=c1cc(CO)occ1O`, the Potency entry in the assay on DIV14, with DIV17, with DIV30, in the assay with Dd2, in the assay on ECU and in the assay with FAB9 was “inactive” in each case. Besides, the Potency entry with GB4, with HB3, in the assay on ICS, in the assay with JCK, with N140 and in the assay on P93_24 was “inactive” each time. Besides, the Potency entry in the assay on P94_40, with PAD, with PC15, with PC26, in the assay on PC49 and in the assay with SC27B was “inactive” in each case. Besides, the Potency result with TAB109 and in the assay with TAB113 was “inactive” throughout.

In the case of `O=C(Oc1ccccc1C(=O)O)c1ccccc1O`, the Potency entry in the assay on DIV14, with DIV17, in the assay with DIV30, with Dd2, in the assay on ECU and in the assay with FAB9 was “inactive” each time. Further, the Potency result with GB4, in the assay with HB3, in the assay with ICS, in the assay with JCK, with N140 and in the assay with P93_24 was “inactive” each time. Besides, the Potency entry in the assay on P94_40, in the assay with PAD, in the assay on PC15, in the assay on PC26, in the assay with PC49 and in the assay with SC27B was “inactive” in each case. The Potency entry in the assay on TAB109 and with TAB113 was “inactive” throughout.

Take `COc1cc2[nH]c(=O)[nH]c(=O)c2cc1OC`: the Potency result in the assay with DIV14, with DIV17, in the assay on DIV30, in the assay with Dd2, in the assay on ECU and in the assay on FAB9 was “inactive” each time. Besides, the Potency result with GB4, in the assay on HB3, in the assay on ICS, with JCK, with N140 and with P93_24 was “inactive” each time. For the same molecule, the Potency entry in the assay on P94_40, in the assay with PAD, in the assay on PC15, in the assay on PC26, in the assay on PC49 and in the assay with SC27B was “inactive” each time. The Potency result in the assay with TAB109 and in the assay with TAB113 was “inactive” in each case.

Regarding `CC(C)(C)C(=O)NCCCC(=O)O`, the Potency entry with DIV14, with DIV17, with DIV30, in the assay with Dd2, in the assay with ECU and in the assay on FAB9 was “inactive” throughout. The Potency entry with GB4, in the assay with HB3, with ICS, in the assay on JCK, with N140 and in the assay on P93_24 was “inactive” each time. The Potency entry in the assay with P94_40, in the assay on PAD, in the assay on PC15, in the assay with PC26, in the assay on PC49 and in the assay on SC27B was “inactive” throughout. Further, the Potency result in the assay with TAB109 and with TAB113 was “inactive” throughout.

For `Cc1cc2c(cc1S(N)(=O)=O)S(=O)(=O)CCC2`, the Potency result in the assay on DIV14, in the assay with DIV17, in the assay on DIV30, in the assay with Dd2, in the assay on ECU and in the assay on FAB9 was “inactive” each time. Moreover, the Potency entry in the assay on GB4, in the assay with HB3, in the assay on ICS, in the assay on JCK, in the assay with N140 and with P93_24 was “inactive” in each case. The Potency entry with P94_40, with PAD, in the assay with PC15, with PC26, in the assay on PC49 and with SC27B was “inactive” throughout. Also, the Potency entry in the assay with TAB109 and with TAB113 was “inactive” throughout.

As for `CCCCc1ncc(/C=C(\Cc2cccs2)C(=O)O)n1Cc1ccc(C(=O)O)cc1`, the Potency entry in the assay with DIV14, in the assay with DIV17, in the assay with DIV30, with Dd2, in the assay with ECU and in the assay on FAB9 was “inactive” each time. In addition, the Potency result in the assay on GB4, in the assay on HB3, in the assay with ICS, in the assay on JCK, with N140 and in the assay on P93_24 was “inactive” throughout. In addition, the Potency result with P94_40, in the assay on PAD, with PC15, in the assay on PC26, with PC49 and in the assay on SC27B was “inactive” throughout. Moreover, the Potency result in the assay with TAB109 and in the assay on TAB113 was “inactive” in each case.

For the molecule `CCCCC(CC)COC(=O)c1ccccc1O` (stereo not given), the Potency result in the assay on DIV14, in the assay with DIV17, with DIV30, with Dd2, in the assay with ECU and in the assay on FAB9 was “inactive” throughout. Besides, the Potency result with GB4, in the assay on HB3, with ICS, in the assay with JCK, in the assay on N140 and with P93_24 was “inactive” throughout. Also, the Potency entry in the assay with P94_40, with PAD, in the assay with PC15, in the assay with PC26, in the assay on PC49 and in the assay on SC27B was “inactive” each time. Further, the Potency entry with TAB109 and in the assay on TAB113 was “inactive” in each case.

On to `NC(=O)NC(=O)Cc1ccccc1`, for which the Potency result in the assay on DIV14, in the assay on DIV17, in the assay on DIV30, in the assay on Dd2, with ECU and in the assay with FAB9 was “inactive” in each case. The Potency entry in the assay on GB4, with HB3, with ICS, in the assay on JCK, in the assay on N140 and with P93_24 was “inactive” in each case. Further, the Potency entry in the assay with P94_40, with PAD, in the assay on PC15, in the assay on PC26, with PC49 and in the assay on SC27B was “inactive” throughout. Besides, the Potency entry in the assay on TAB109 and in the assay with TAB113 was “inactive” each time.

With `Cc1cc(N)c2ccccc2[n+]1CCCCCCCCCC[n+]1c(C)cc(N)c2ccccc21`, the Potency with DIV14 is 161 nM (active); in the assay with DIV17, 287 nM (active); in the assay with DIV30, 256 nM (active); in the assay with Dd2 it was 63.1 nM (active); in the assay on ECU it was 2510 nM (active); in the assay on FAB9 it was 199 nM (active). Further, the Potency with GB4 was 144 nM (active); in the assay on HB3, 794 nM (active); with ICS it was 100 nM (active); in the assay with JCK it was 1120 nM (active); in the assay on N140, 251 nM (active); in the assay on P93_24 it was 70.8 nM (active). The Potency in the assay with P94_40 was 7080 nM (active); in the assay with PAD it was 2240 nM (active); in the assay on PC15, 282 nM (active); in the assay with PC26, 510 nM (active); in the assay on PC49, 126 nM (active); in the assay on SC27B, 0.0316 nM (active). Further, the Potency with TAB109 is 4470 nM (active); in the assay on TAB113 it was 126 nM (active).

Take `COc1ccc2c(c1)C(=O)N(CCc1ccc(S(=O)(=O)NC(=O)NC3CCCCC3)cc1)C(=O)C2(C)C`: the Potency result in the assay on DIV14, in the assay on DIV17, in the assay on DIV30, with Dd2, with ECU and in the assay on FAB9 was “inactive” throughout. The Potency result with GB4, in the assay on HB3, with ICS, with JCK, with N140 and with P93_24 was “inactive” each time. The Potency entry with P94_40, in the assay on PAD, with PC15, with PC26, in the assay with PC49 and in the assay on SC27B was “inactive” throughout. Further, the Potency result with TAB109 and in the assay on TAB113 was “inactive” each time.

Take `COc1ccccc1O`: the Potency result in the assay with DIV14, in the assay with DIV17, in the assay on DIV30, with Dd2, in the assay on ECU and in the assay with FAB9 was “inactive” in each case. The Potency result in the assay on GB4, in the assay on HB3, in the assay on ICS, in the assay with JCK, in the assay on N140 and with P93_24 was “inactive” each time. The Potency entry with P94_40, in the assay on PAD, with PC15, in the assay with PC26, with PC49 and in the assay with SC27B was “inactive” in each case. Also, the Potency result with TAB109 and in the assay on TAB113 was “inactive” each time.
